IL-1B inflam inh = blocks inflammasome-driven IL-1 beta release; THP-1 LPS/ATP IL-1B secretion, AlphaLISA, 16 h; hits give low values; activity change, % at 57.5 µM; actives 4.7% (n = 360,000); AID 743279; in the data active = activity change below about -50%; inconclusive = mostly about -30% to -49%; also: % is scaled to controls: 0 for no effect and ±100 for the full control effect
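Secreted IL-1B measured by AlphaLISA bead assay after 16 h compound exposure of THP-1 cells; compounds (final up to 57.5 uM) added 1 h before LPS (250 ng/mL) and ATP (1.25 mM) stimulation; lower signal means less secretion.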
TDP1 inh = TDP1 (human) enzyme inhibition. Potency, µM (titrated, usually from 130 µM), without a hit: top-dose activity change, negative = inhibition, hits mostly inhibitors. actives 0.28% (n = 350,000). recombinant TDP1, AlphaScreen DNA substrate cleavage. Q9NUW8; also: potency is read from the fitted curve at half-maximal effect; % is scaled to controls: 0 for no effect and ±100 for the full control effect; nearly all actives have a fitted effect of over 40% in size
Target sequence (Q9NUW8 whole entry, looked up): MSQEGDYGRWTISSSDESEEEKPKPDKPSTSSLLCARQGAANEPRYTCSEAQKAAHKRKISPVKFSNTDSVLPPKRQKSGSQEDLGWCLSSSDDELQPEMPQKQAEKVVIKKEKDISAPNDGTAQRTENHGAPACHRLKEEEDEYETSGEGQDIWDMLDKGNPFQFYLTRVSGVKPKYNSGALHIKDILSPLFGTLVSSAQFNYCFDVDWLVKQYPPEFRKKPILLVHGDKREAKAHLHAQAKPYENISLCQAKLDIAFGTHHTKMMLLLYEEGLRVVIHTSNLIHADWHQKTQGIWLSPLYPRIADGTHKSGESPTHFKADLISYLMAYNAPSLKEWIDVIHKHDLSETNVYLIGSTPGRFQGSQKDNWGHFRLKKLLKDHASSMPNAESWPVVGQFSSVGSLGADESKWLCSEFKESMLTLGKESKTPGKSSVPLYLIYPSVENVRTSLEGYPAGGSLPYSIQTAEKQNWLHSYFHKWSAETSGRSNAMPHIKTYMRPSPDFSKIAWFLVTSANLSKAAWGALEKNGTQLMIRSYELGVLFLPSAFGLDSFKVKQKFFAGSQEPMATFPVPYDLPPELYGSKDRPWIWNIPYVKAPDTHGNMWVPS
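Compounds were preincubated with Tdp1 (1 nM final) for 15 min at room temperature before substrate (15 nM final) started a 5 min reaction; beads (10 ug/ml final) were then added for 10 min before AlphaScreen detection.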
DT40 TDP1 CPT = DT40-hTDP1 cell growth loss with CPT; chicken DT40 Tdp1-/-;hTDP1 cells + 20 nM CPT, ATP luminescence, 48 h; Potency, µM (highest dose often 46.2 µM), for the others: at the highest dose activity change, negative = growth inhibition, most hits filed as inhibitors; actives 12% (n = 420,000); AID 686979; also: potency is read from the fitted curve at half-maximal effect; % is scaled to controls: 0 for no effect and ±100 for the full control effect; nearly all actives have a fitted effect of over 55% in size
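Chicken DT40 Tdp1-/- cells complemented with human TDP1, 400 cells/well, exposed to compounds plus 20 nM camptothecin for at least 48 h at 37 C; viability read as ATP content by CellTiter-Glo luminescence.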
TDP1 cell noCPT = qHTS for Inhibitors of human tyrosyl-DNA phosphodiesterase 1 (TDP1): qHTS in cells in absence of CPT; DT40 Tdp1-/- hTDP1 cells, no CPT, ATP luminescence, 48 h; Potency, µM (titrated, usually from 46.2 µM), for the others: at the top dose activity change, negative = growth inhibition, hits mostly inhibitors; actives 15% (n = 420,000); AID 686978, 2013; also: potency is read from the fitted curve at half-maximal effect; % is scaled to controls: 0 for no effect and ±100 for the full control effect; nearly all actives have a fitted effect of over 55% in size
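Cells were dispensed at 400 per well, compounds added by pin tool, plates incubated ≥48 hr at 37 °C, then CellTiter-Glo added for 30 min at room temperature before luminescence reading. Line: DT40 Tdp1-/- complemented with hTDP1; camptothecin omitted.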
TGFb SMAD3 inh = TGF-b pathway inhibition | HepG2 CAGA-GFP TGF-b/SMAD3 reporter, GFP fluorescence, 18 h; TGF-beta stimulated, 500 pg/mL final | Potency, µM (top dose mostly 46.1 µM), for inactives: at the highest dose activity, negative = inhibition, actives largely listed as inhibitors | actives 1.2% (n = 410,000) | AID 588855; also: potency is read from the fitted curve at half-maximal effect; % is scaled to controls: 0 for no effect and ±100 for the full control effect; nearly all actives have a fitted effect of over 65% in size
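Inhibition was scored as loss of TGF-beta-induced (500 pg/mL final, 18 hours, 37 degrees C) GFP in HEPG2 cells carrying a CAGA-GFP reporter, in DMEM with 1% FBS. Well GFP was summed per cell; Activity was normalised to unstimulated and stimulated DMSO wells, then concentration-response fitting.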
HepG2 viability = counter-screen for TGF-b inhibitors: cytotoxicity in HepG2 cells; Potency, µM (top dose mostly 46.1 µM), inactives show top-dose activity change, negative = cytotoxicity, most hits filed as cytotoxic; actives 0.76% (n = 410,000); HepG2 CAGA-GFP viability, ATP luminescence, 18 h; also: potency is read from the fitted curve at half-maximal effect
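HepG2 CAGA-GFP cells (1000/well, DMEM with 1% FBS) received compound, then TGF-beta at 500 pg/mL final, and were incubated 18 hours at 37 degrees C. Viability was read by CellTiter-Glo luminescence. Media-only wells were set as complete cell-killing and DMSO as no toxicity.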
An asterisk follows results filed as active; ? = inconclusive; . = no result given; ! = not confirmed by another sample; [ ] = another dose, or the depositor's remark. Compounds with a hit are over-represented: about 18% of the library has one in this group of screens. Unless noted, calls follow the shape of the dose curve; as a rule, active = well fitted curve in the direction sought with a large enough effect; inconclusive = small, poorly fitted or top-dose-only effect, or another doubt; inactive = no such curve, though single readings can be large; an effect the other way counts as inactive or inconclusive.

SMILES	IL-1B inflam inh	TDP1 inh	DT40 TDP1 CPT	TDP1 cell noCPT	TGFb SMAD3 inh	HepG2 viability
COc1cc(C(C)=O)ccc1OCC(=O)NCc1ccccc1CN1CCCC1	0	.	-21%	7%	21%	1%
CCOc1cc(S(=O)(=O)NCc2ccc(OC)cc2)c(OCC)cc1-n1cnnn1	28	-6%	4.1µM*	2.1µM*	-3%	-5%
CN(C)CCCN(C(=O)c1ccco1)c1nc2c(F)cc(F)cc2s1	-25	0%	?	21µM*	-3%	-23%
CSc1ccc(S(=O)(=O)NCC(=O)OCC(=O)N(C)CC(=O)Nc2ccc(F)cc2)cc1[N+](=O)[O-]	0	.	-1%	21%	2%	1%
CC(=O)Nc1ccc(S(=O)(=O)/N=C2\C(=O)c3ccccc3C([O-])=C2n2cc[n+](-c3ccccn3)c2)cc1	63	1%	3.7µM*	8.2µM*	?	-131%
O=C(NCCc1ccccn1)c1cc2ccccc2o1	54	0%	-21%	4%	-1%	2%
Cc1ccc(NC(=O)c2oc3ccccc3c2NC(=O)c2cc3ccccc3o2)cc1	.	6%	?	16µM*	-22%	-22%
CCc1ccc(NC(=O)CSC2=Nc3ccccc3C3=NC(CCC(=O)NCc4ccco4)C(=O)N23)cc1 (configuration not stated)	.	4%	?	?	2%	2%
COCc1cc(C)n(CC(=O)Nc2ccc(NC(C)=O)cc2)c(=O)c1C#N	.	1%	4%	13%	-1%	-9%
Cc1cc(C)c(OCC(=O)Nc2ccccc2N2CCCCC2)c(C)c1	4	-21%	?	?	5%	2%
CN(c1ccccc1)S(=O)(=O)c1cccc(C(=O)NCc2ccccc2CN2CCCC2)c1	-7	0%[56.1 µM]	?	?	12%	-21%
CN1CCN(c2ccc(CNS(=O)(=O)c3ccc(Cl)cc3)cc2)CC1	-2	3%	?	12µM*	0%	-62%
CCCCCCCCS(=O)c1sc2nc(C)cc(C)c2c1N (configuration not stated)	4	6%	?	?	?	-30%
CCN1C(=O)C2(C(C#N)=C(N)Oc3c2c(C)nn3-c2ccccc2)c2ccccc21 (configuration not stated)	7	10%	18µM*	16µM*	?	-4%
O=C(NC1CCCCC1)c1cc(Nc2cccc(C(F)(F)F)c2)nc2ccccc12	.	0%	21µM*	?	2%	-5%
CCOC(=O)c1sc2nc(N3CCOCC3)c3c(c2c1N)CCC3	?	6%	-27%	?	0%	-21%
COc1ccc(Cl)cc1S(=O)(=O)N1CCC(C(=O)NCCC2=CCCCC2)CC1	-17	2%	23µM*	?	-27%	15%
COc1ccc(-n2nc(C(=O)N3CCCC(C)C3)c3c4ccccc4n(C)c3c2=O)cc1 (configuration not stated)	.	2%	26µM*	?	0%	-13%
Cc1ncoc1C(=O)N1CCCC(C(=O)c2cccc3ccccc23)C1 (configuration not stated)	-1	-5%	?	?	2%	-4%
CC1CCCN(C(=O)Cc2cn(Cc3cccc(Cl)c3)c3ccccc23)C1 (configuration not stated)	-76*	3%	?	15µM*	0%	-27%
Cc1ccc(C)c(N(C(=O)Cn2nnc3ccccc32)C(C(=O)NC(C)(C)C)c2ccsc2)c1 (configuration not stated)	30	4%	23µM*	?	3%	2%
Cn1c(SCC(=O)Nc2ccc3c(c2)OCCO3)nnc1C1CC1	3	13%[0.0935 µM]	17%	2%	11%	17%
COc1cccc(C2Nc3ccc4ccccc4c3C3=C2C(=O)CCC3)c1O (configuration not stated)	27	.	?	?	?	-37%
CCc1ccc2occ(CC(=O)Nc3sc4c(c3C(=O)OC)CCC4)c2c1	.	9%	13µM*	18µM*	-5%	-18%
Cc1ccc(NCc2nnc(SCc3ccc(C#N)cc3)n2Cc2ccco2)c(C)c1	-8	9%	?	23µM*	-14%	0%
SMILES	IL-1B inflam inh	TDP1 inh	DT40 TDP1 CPT	TDP1 cell noCPT	TGFb SMAD3 inh	HepG2 viability
CCc1ccc(CNC(=O)C2CCN(S(=O)(=O)N3CCC(C)CC3)CC2)cc1	-2	3%	?	26µM*	-21%	-21%
Cc1cccc(NC(=O)CS(=O)(=O)c2nc(-c3ccccc3)cn2-c2cccc(Cl)c2)c1C	.	3%	23µM*	18µM*	?	-23%
N#Cc1cc(Oc2cccc3cccnc23)c(-n2nnc3ccccc32)cc1C#N	-59*	9%	7.1µM*	7.9µM*	6.3µM*	-94%
COc1ccc(C(=O)Nc2ccc(N3CCN(C)CC3)cc2)cc1	-8	.	?	-7%	-3%	-4%
CCN1CCN(C(=O)c2ccccc2N(Cc2ccccc2)S(=O)(=O)c2ccc(C)cc2)CC1	-68*	8%	?	16µM*	?	-31%
COc1cccc(-c2cnc(NCc3cc(Cl)ccc3O)n2C)c1	0	7%	?	?	?	-35%
CCCCN(C)C(=O)c1cc2cc3ccc(OC)cc3nc2o1	?	.	-16%	-17%	-18%	-20%
COc1ccc(Cc2nnc(NC(=O)c3ccc(F)cc3)s2)cc1OC	-1	.	-12%	-22%	-2%	-7%
CN(C)c1nc(Oc2ccc(OCCOc3ccccc3)nn2)nc(N(C)C)n1	7	4%	?	?	-5%	-20%
CCOC(=O)c1sc2ncnc(Nc3cccc(C(=O)O)c3)c2c1C	24	3%	-22%	-5%	5%	11%
Nc1cc(-c2ccncc2)c[nH]c1=O	19	1%	?	16µM*!	13%	-1%
COc1ccc(N2C(=O)CSC23CCC(C(C)(C)C)CC3)cc1 (configuration not stated)	-2	1%	?	18µM*	-2%	2%
O=C(Cc1ccccc1)NCC(=O)OCC(=O)c1cccc([N+](=O)[O-])c1	3	-2%	?	-12%	-2%	-2%
CC(C)Oc1ccc(C(=O)NC2(C(F)(F)F)NC(=O)N(CCCc3ccccc3)C2=O)cc1 (configuration not stated)	-64*	4%	?	?	?	-47%
FC(F)Oc1ccc(N=C2SCC3CCCCN23)cc1 (configuration not stated)	-17	-7%	?	23µM*	-16%	-17%

Source: PubChem
